Assay outcomes (PubChem BioAssay)
CtBP-E1A blk = qHTS Assay for Inhibitors of the CtBP/E1A Interaction. AlphaScreen GST-E1A/His-CtBP binding, 1536-well; stronger effect = lower value. AID 651724, 2012. CtBP / adenovirus E1A interaction (AlphaScreen). activity change, % (test concentration not listed). actives 0.49% (n = 340,000); in the data active means activity change below about -65%; inconclusive means mostly about -30% to -63%; further: on the % scale 0 is the no-effect control and ±100 the full control effect
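In 5 uL wells, 23 nL compound meets equimolar GST-E1A and His-CtBP (5X stock 125 nM each) for 2 h, 37 °C. Beads (5X, 50 ug/mL) then 1 h, 37 °C, dark.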
MBNL1-CUG inh = qHTS Assay for Inhibitors of MBNL1-poly(CUG) RNA binding. Muscleblind-like protein 1 (Homo sapiens), Q9NR56. TR-FRET MBNL1-His/biotin-(CUG)12 binding, 665/545 ratio. Potency, µM (top dose mostly 57.5 µM), without a hit: at the highest dose activity change, negative = inhibition, actives largely listed as inhibitors. actives 0.036% (n = 280,000); active means well fitted inhibition curve with a large enough effect in the signal ratio, with a control signal flat, not every such curve was filed as active; inconclusive means small, poorly fitted or top-dose-only effect, or effect the other way, or a change in a side signal; inactive means no such curve, though single readings can be large or run the other way; the % refers to the signal ratio; further: potency means the concentration at half of the fitted maximal effect; on the % scale 0 is the no-effect control and ±100 the full control effect
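Compounds (final 92 nM to 58 uM) are added to His-tagged MBNL1 and biotin-(CUG)12, then terbium anti-His antibody and streptavidin-XL665 (5 nM final). After 60 min at room temperature, the 665/545 nm ratio is read.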
RORgamma inh = qHTS for inhibitors of ROR gamma transcriptional activity; Drosophila S2 Gal4-RORgamma UAS-luciferase reporter, 20 h; Potency, µM (titrated, usually from 53.6 µM), for the others: top-dose activity change, negative = inhibition, most hits filed as inhibitors; AID 2551, 2010; Nuclear receptor ROR-gamma (Mus musculus), P51450; actives 5.4% (n = 310,000); further: potency means the concentration at half of the fitted maximal effect; on the % scale 0 is the no-effect control and ±100 the full control effect; nearly all actives have a fitted effect of over 60% in size
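Luciferase reporter read in Schneider cells carrying Gal4-RORγ (mouse) and UAS-Photinus luciferase; cells given compound 1 h before 700 uM copper sulfate induction, then incubated 20 h at ambient temperature.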
VP16 counter = VP16 counterscreen qHTS for inhibitors of ROR gamma transcriptional activity. Drosophila S2 Gal4-VP16 UAS-luciferase, luminescence, 20 h. actives 3.5% (n = 310,000). AID 2546, 2010. Potency, µM (doses to about 53.6 µM), for the others: at the highest dose activity, negative = inhibition, actives largely listed as inhibitors;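 further: Gal4-VP16 expression switched on by copper sulfate through the metallothionein promoter; potency means the concentration at half of the fitted maximal effect; on the % scale 0 is the no-effect control and ±100 the full control effect; nearly all actives have a fitted effect of over 50% in size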
CBFb RUNX1 block = qHTS Assay for Compounds Blocking the Interaction Between CBF-beta and RUNX1 for the Treatment of Acute Myeloid Leukemia | Runt-related transcription factor 1 (Homo sapiens) + Core-binding factor subunit beta … | AlphaScreen CBFb-His/RUNX1-biotin binding, biochemical | Potency, µM (highest dose often 59.8 µM), for the others: top-dose activity, negative = inhibition, actives largely listed as inhibitors | 230,000 tested, under 10 active | AID 1477, 2009; further: % of control where 0% means no effect
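CBFb-His/RUNX1-biotin, 30 nM each, preincubated 20 min RT; compound 15 min RT; Ni + streptavidin beads 50 ng each, 90 min RT; AlphaScreen read.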
Six1-Eya2 inh = qHTS Assay for Inhibitors of the Six1/Eya2 Interaction; Homeobox protein SIX1 (Homo sapiens) + Protein phosphatase EYA2 (Homo sapiens), …; AlphaScreen GST-Six1/His-Eya2 binding, biochemical; stronger effect = lower value; actives 0.56% (n = 360,000); activity change, % (no concentration beside the values); AID 651725, 2012; in the data active means activity change below about -65%; inconclusive means mostly about -30% to -63%; further: on the % scale 0 is the no-effect control and ±100 the full control effect
Target sequence (O00167 whole entry, looked up): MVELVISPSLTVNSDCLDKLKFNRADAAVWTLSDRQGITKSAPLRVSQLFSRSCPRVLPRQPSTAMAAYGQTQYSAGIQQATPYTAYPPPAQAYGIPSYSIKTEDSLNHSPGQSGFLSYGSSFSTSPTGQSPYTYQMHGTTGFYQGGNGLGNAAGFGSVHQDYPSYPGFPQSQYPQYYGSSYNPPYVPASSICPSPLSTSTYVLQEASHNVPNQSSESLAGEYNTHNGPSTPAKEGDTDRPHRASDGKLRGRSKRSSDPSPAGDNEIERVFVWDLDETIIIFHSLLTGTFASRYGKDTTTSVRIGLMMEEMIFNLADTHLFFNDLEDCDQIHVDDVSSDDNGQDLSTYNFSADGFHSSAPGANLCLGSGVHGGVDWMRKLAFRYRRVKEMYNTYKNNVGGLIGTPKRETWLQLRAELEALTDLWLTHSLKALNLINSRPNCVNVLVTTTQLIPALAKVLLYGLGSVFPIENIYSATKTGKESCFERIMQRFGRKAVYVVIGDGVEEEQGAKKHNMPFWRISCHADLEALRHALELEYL
Target sequence (Q15475 whole entry, looked up): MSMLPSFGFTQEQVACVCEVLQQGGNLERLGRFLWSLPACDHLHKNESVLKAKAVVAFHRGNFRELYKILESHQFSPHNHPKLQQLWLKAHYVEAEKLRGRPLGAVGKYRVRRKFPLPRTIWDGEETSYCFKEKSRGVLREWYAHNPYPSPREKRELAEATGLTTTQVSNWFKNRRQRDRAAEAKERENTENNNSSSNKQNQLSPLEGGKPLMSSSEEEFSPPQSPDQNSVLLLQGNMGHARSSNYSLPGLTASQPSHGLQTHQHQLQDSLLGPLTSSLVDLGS
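GST-Six1 + His-Eya2 (5X stock: 250/500 nM); Tris pH 8.0, 300 mM NaCl, 0.05% BSA, 0.02% Tween 20; GSH donor/Ni acceptor beads; 1 h 37 °C dark; AlphaScreen readout.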
An asterisk follows results filed as active; u = inconclusive; x = no result shown; [ ] = dose if it differs, or a comment. Shown are actives, neighbours in structure and some others; about 5.5% of the full set was active somewhere. Unless noted, the call rests on the fitted dose curve; in most records, active means well fitted curve in the direction sought with a large enough effect; inconclusive means small, poorly fitted or top-dose-only effect, or another doubt; inactive means no such curve, though single readings can be large; an effect the other way counts as inactive or inconclusive.

SMILES	CtBP-E1A blk	MBNL1-CUG inh	RORgamma inh	VP16 counter	CBFb RUNX1 block	Six1-Eya2 inh
COc1ccccc1OCC(=O)NN=C(Cc1ccccc1)Cc1ccccc1	0	x	-12%	u	-5%	8
Cc1ccc(C(=O)NNC(=O)C2CCN(c3ncccn3)CC2)cc1	12	-8%	7%	2%	x	3
O=C(Nc1ccc(O)cc1)c1c(O)c2c([nH]c1=O)CCCC2	-20	-7%	-16%	u	2%	7
COc1cccc(/C=N/NC(=O)Cn2nc(C)c([N+](=O)[O-])c2C)c1O	-94*	-14%	0.35µM*	0.79µM*	-15%	-95*
N#Cc1ccccc1OCCN1C(=O)c2ccccc2C1=O	0	u	u	-1%	0%	20
CCC(=O)c1ccc(OCC(O)Cn2c(C)nc3ccccc32)cc1 (stereo unspecified)	-3	-3%	u	7.9µM*	16%	0
O=C(NC(=S)NCc1ccc(-c2nc3ccccc3s2)cc1)c1ccco1	-5	25%	7.1µM*	5.6µM*	3%	3
S=C(NCc1ccccc1)NCc1ccccc1Cl	-68*	-1%	13µM*	20µM*	x	-3
CNc1ccc(-c2nc3ccccc3s2)cc1	x	x	1.4µM*	u	2%	x
Cc1ccc(C(=O)OCC(=O)c2c[nH]c3ccccc23)cc1	8	1%	2%	13%	-3%	-4
S=C(NCc1ccc2[nH]c3c(c2c1)CCCC3)Nc1ccccc1Cl	-29	17%	3.2µM*	8.9µM*	1%	-26
C/C(=N\NC(=O)c1cc(Br)ccc1O)c1cccc(NC(=O)c2ccccc2F)c1	-11	-1%	11µM*	1%	x	u
O=c1ccn(C2OC(COP(=O)(O)OP(=O)(O)OP(=O)(O)O)C(O)C2O)c(=O)[nH]1 (stereo unspecified)	x	x	-24%	-9%	x	x
CC(=O)Nc1ccc2c(c1)nc(CCNC(=O)c1ccco1)n2C	4	-3%	-8%	12%	x	-8
COc1ccccc1NC(=O)/C(C#N)=C/c1cccnc1	1	-5%	-30%	-1%	x	6
O=S(=O)(Nc1ccc(-c2cn3c(n2)SCC3)cc1)c1cc(F)ccc1F	4	x	x	x	x	-17
CC(/C=C/c1ccccc1)=N/NC(=O)c1cccc(Br)c1	-5	12%	2.2µM*	3.5µM*	-7%	-3
Cn1ccc(C(=O)Nc2ccc3c(c2)OCCO3)n1	5	-4%	7.9µM*	u	x	3
COc1ccc(S(=O)(=O)NCc2ccccn2)cc1NC(=O)c1ccccc1F	-1	20%	-28%	-15%	x	-1
Nc1c2c(nc3sc4c(c13)CCCC4)-c1ccccc1CC2	0	10%	u	10µM*	-2%	6
COc1cc(OC)cc(C(=O)Nc2nnc(NC(=S)Nc3ccccc3)s2)c1	-16	x	0.63µM*	u	-14%	1
COc1cccc(NC(=S)NC(=O)/C=C/c2ccco2)c1	0	8%	11µM*	u	x	-26
CN1C(=O)[C@H]2[C@@H](c3ccc(C(F)(F)F)cc3)N[C@]3(CCCN(Cc4cccn4C)C3=O)[C@H]2C1=O	-4	x	x	x	x	-2
CC(C)NC(=O)c1ccc2c3n(nc2c1)-c1ccccc1CO3	x	u	4µM*	4.5µM*	9%	-5
N/C(=N\OC(=O)Cc1ccc(Cl)cc1)c1ccccn1	0	1%	-13%	u	-2%	7
SMILES	CtBP-E1A blk	MBNL1-CUG inh	RORgamma inh	VP16 counter	CBFb RUNX1 block	Six1-Eya2 inh
COc1ccc(C)cc1Cn1c(S(C)(=O)=O)nc2ccccc21	0	-3%	-21%	-6%	1%	-2
C=CCOC(=O)N[C@H](/C(C(=O)OC)=C(\C)NCc1ccccc1)c1cccc(F)c1	x	x	-3%	-25%	-3%	x
Fc1ccc(NC(=S)N/N=C/c2ccc(F)c(F)c2)c(F)c1	-1	1%	1.1µM*	2.5µM*	1%	6
Cc1ccc(C)c(C(C)NC(=S)NCc2ccc(F)cc2)c1 (stereo unspecified)	0	-8%	5µM*	1.4µM*	x	1
CCNC(=S)N/N=C/c1cccc(C)c1	3	9%	0.89µM*	0.89µM*	-5%	-2
CN(C)[C@H]1C(=O)C(C(=O)NCN2CCCC2)=C(O)[C@]2(O)C(=O)C3=C(O)c4c(O)cccc4[C@](C)(O)[C@H]3C[C@H]12	x	x	0%[10 µM]	-3%	x	x
CC(=O)N1CC(=O)N=C1SCC(=O)Nc1nc(C)c(-c2ccccc2)s1	-12	38%	u	1%	-29%	-17
O=C(NC(=S)NNC(=O)c1ccco1)c1ccccc1	-4	2%	11µM*	11µM*	x	-5
Cc1cc2cc(C#N)c(NCCNC(=S)NCCCN3CCOCC3)nc2cc1C	-17	u	-42%	-4%	1%	-21
COc1ccc(NC(=O)c2nc[nH]c2C(=O)NCC(=O)OC(C)(C)C)cc1	-20	-6%	u	u	14%	-12
COc1cc(OC)cc(C(=O)NC(=S)N2CCCCC2c2cccnc2)c1 (stereo unspecified)	3	-9%	38%	4µM*	x	5
COCCn1c(=S)[nH]c2cc(C(=O)N3CCN(c4ccccc4OC)CC3)ccc2c1=O	0	2%	14µM*	u	8%	-3
CCOc1ccc2[nH]c3ncccc3c(=O)c2c1	-2	u	22%	7%	x	-16
COC(=O)c1ccccc1NC(=O)NC1CCCCC1	x	3%	16%	-3%	3%	0
Cc1cccc(NC(=S)NNC(=O)c2cc3c(s2)CCC(C)C3)c1C (stereo unspecified)	-14	x	18µM*	u	25%	-9
COc1ccc([N+](=O)[O-])cc1NS(=O)(=O)c1ccccc1	-1	x	18%	-17%	-14%	10
COc1cccc(/C=N/NC(=O)C(=O)N2CCCC2)c1O	10	u	u	u	-5%	-89*
Cc1cc(C)n2nc(C(=O)OCC(=O)NNC(=O)c3ccc(Cl)cc3)nc2n1	-2	x	x	x	x	2
